Assay results published in PubChem BioAssay (NCATS).
Results filed as inconclusive are left out. Active and inactive are the calls of the source. The call rests on the fitted dose curve; in most records, active means well fitted inhibition curve with a large enough effect; inconclusive means small, poorly fitted or top-dose-only effect; inactive means flat fitted curve, though single readings scatter.

Experiments:
Experiment in all cases: Cytotoxic Profiling of Annotated Libraries Using Quantitative High-Throughput Screening (AID 1296008); further: nearly all actives have a fitted effect of over 60% in size
Settings in all cases: Five cell lines viability, CellTiter-Glo ATP luminescence, 48-72 h; max response: active compounds read low
HEK293 = system: HEK293
Summary of the method: (§1)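 Cytotoxicity was measured as CellTiter-Glo ATP luminescence, read after 10 min at room temperature. Compound treatment of the cells lasted 48 or 72 hr at 37 degrees Celsius in a qHTS format.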

HaCat = system: HaCat
Summary of the method: as §1

KB-3-1 = system: KB-3-1
Summary of the method: as §1

NIH3T3 = system: NIH3T3
Summary of the method: as §1

Measured: max response
On the % scale 0 is the no-effect control and ±100 the full control effect.

CO/N=C(/C(=O)N[C@@H]1C(=O)N2C(C(=O)O)=C(Cn3ccc(=N)n3CCO)CS[C@H]12)c1csc(N)n1
inactive: HEK293 -94.3% | HaCat | KB-3-1 -6.11% | NIH3T3

C=C1CCC2C(C)(C)C(O)CCC2(C)C1CCC(C)CCOC(C)=O (stereo not drawn)
inactive: HEK293 -19.2% | HaCat -5.36% | KB-3-1 3.19% | NIH3T3 -9.96%

O=C(CCCCN1CCOCC1)Nc1ccc(-c2cccnc2)cc1
inactive: HEK293 0.956% | HaCat -1.44% | KB-3-1 3.7% | NIH3T3 4.47%

COc1ccc([C@@]2(O)c3c(ccc4c3OC(C)(CCC=C(C)C)C=C4)NC(=O)[C@@H]2OC)cc1 (stereo partly drawn)
inactive: HEK293 -3.72% | HaCat 1.02% | KB-3-1 4.57% | NIH3T3 -14.3%

C=CC1(C)C=C2CCC3C(C)(C)C(O[C@@H]4O[C@@H](CO)[C@H](O)[C@H]4O)CCC3(C)C2CC1O[C@@H]1O[C@H](C)[C@H](O)[C@H](O)[C@H]1O (stereo partly drawn)
inactive: HEK293 -0.0102% | HaCat 4.85% | KB-3-1 -11.1% | NIH3T3 -6.13%

CC1(C)CCC2(C(=O)OC3OC(CO)C(O)C(O)C3O)CCC3(C)C(=CCC4C5(C)CCC(OC6OC(C(=O)O)C(OC7OC(CO)C(O)C(O)C7O)C(OC7OC(CO)C(O)C(O)C7O)C6O)C(C)(C)C5CCC43C)C2C1 (stereo not drawn)
inactive: HEK293 4.12% | HaCat 0.399% | KB-3-1 6.58% | NIH3T3 -0.359%

N#Cc1ccc(C(=O)N2CCC3(CC2)N=C(N)c2c(F)ccc(F)c2N3)cn1
inactive: HEK293 -18.7% | HaCat 2.01% | KB-3-1 -9.49% | NIH3T3 -5.13%
